RXFP1 antagonist: qHTS Assay for Antagonists of the Relaxin Receptor RXFP1 | Relaxin receptor 1 (Homo sapiens), Q9HBX9 | HEK293-RXFP1, relaxin-stimulated cAMP HTRF, 30 min; hits give low values | activity change, negative = inhibition, % at 57.5 µM | actives 0.59% (n = 350,000);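 active = activity change of -60% or lower, but not beyond a set lower limit; inconclusive = change between -60% and -40%, or beyond the set limit; inactive = change above -40%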; also: % is scaled to controls: 0 for no effect and ±100 for the full control effect
Target sequence (Q9HBX9 whole entry, looked up): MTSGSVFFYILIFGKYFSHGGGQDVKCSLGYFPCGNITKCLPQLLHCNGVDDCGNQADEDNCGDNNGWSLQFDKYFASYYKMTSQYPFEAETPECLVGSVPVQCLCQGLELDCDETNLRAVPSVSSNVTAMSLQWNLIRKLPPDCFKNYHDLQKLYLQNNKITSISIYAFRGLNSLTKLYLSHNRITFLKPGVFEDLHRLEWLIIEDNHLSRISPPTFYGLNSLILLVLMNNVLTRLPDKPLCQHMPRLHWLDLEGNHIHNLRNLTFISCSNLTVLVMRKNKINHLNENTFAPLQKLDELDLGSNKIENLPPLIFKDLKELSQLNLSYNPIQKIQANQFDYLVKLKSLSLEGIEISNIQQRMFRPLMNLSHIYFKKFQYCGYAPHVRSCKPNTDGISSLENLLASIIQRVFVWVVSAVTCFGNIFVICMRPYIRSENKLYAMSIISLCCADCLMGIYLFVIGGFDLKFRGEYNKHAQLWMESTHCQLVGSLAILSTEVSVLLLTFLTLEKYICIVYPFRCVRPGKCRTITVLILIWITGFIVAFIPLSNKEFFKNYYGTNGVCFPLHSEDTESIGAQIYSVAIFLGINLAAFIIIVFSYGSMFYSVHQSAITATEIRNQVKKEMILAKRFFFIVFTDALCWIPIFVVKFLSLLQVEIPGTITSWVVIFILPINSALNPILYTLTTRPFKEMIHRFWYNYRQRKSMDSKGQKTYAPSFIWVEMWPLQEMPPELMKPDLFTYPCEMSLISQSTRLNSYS
gsp ag: qHTS for Agonist of gsp, the Etiologic Mutation Responsible for Fibrous Dysplasia/McCune-Albright Syndrome: qHTS. gsp mutant cells, cAMP HTRF, 30 min. Potency, µM (series often up to 76.9 µM), for inactives: at the highest dose activation (cAMP increase), most hits filed as activators. actives 0.13% (n = 340,000). AID 624287, 2012; active = well fitted activation curve with a large enough effect; inconclusive = small, poorly fitted or top-dose-only effect, or another doubt; inactive = no such curve, though single readings can be large or run the other way; cell line not stated here;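 also: phosphodiesterase inhibitor Ro 20-1724 added with compounds to block cAMP breakdown; potency is read from the fitted curve at half-maximal effect; nearly all actives have a fitted effect of over 60% in size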
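Cells stably selected in G418 were plated at 2000/well, grown 16-24 hr, then given compounds in DMSO with the PDE inhibitor […] (300 uM solution added) for 30 min at 37C; cAMP was read by HTRF.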
Akt phos inh: HTS Assay for Inhibitors of Akt Phophorylation: Primary Screen; Neuro2A IGF-stimulated pAkt S473 HTRF, 20 min; hits give low values; activity change, % for hits at 50 µM; actives 0.32% (n = 360,000); AID 651550, 2012; in the data active = activity change below about -80%; inconclusive = mostly about -51% to -80%; also: % is scaled to controls: 0 for no effect and ±100 for the full control effect
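Neuro2A cells in DMEM with 0.5% FBS, overnight at 37 deg C, given compound at single 50 µM final, then IGF (6 nM final) for 20 min at 37 deg C. Lysed; phospho-Akt Ser473 by HTRF after 24 h, 665/615 ratio.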
RXFP1 ag: qHTS Assay for Agonists of the Relaxin Receptor RXFP1; Relaxin receptor 1 (Homo sapiens), Q9HBX9; Potency, µM (series often up to 57.5 µM), inactives show at the highest dose activation, most hits filed as activators; HEK293T-RXFP1 cAMP TR-FRET, 30 min; response scale: percent of porcine relaxin response, buffer zero; actives 0.3% (n = 370,000); active = well fitted activation curve with a large enough effect; inconclusive = small, poorly fitted or top-dose-only effect; also: potency is read from the fitted curve at half-maximal effect; % is scaled to controls: 0 for no effect and ±100 for the full control effect; nearly all actives have a fitted effect of over 60% in size
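HEK293T cells stably expressing RXFP1 were pretreated with the PDE4 inhibitor Ro 20174, exposed to compounds for 30 min at 37C, lysed, and cAMP was read by TR-FRET. Data normalized to buffer (basal) and 29 nM porcine relaxin (100%).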
gsp antagonist: qHTS for Antagonists of gsp, the Etiologic Mutation Responsible for Fibrous Dysplasia/McCune-Albright Syndrome: qHTS | Potency, µM (top dose mostly 76.9 µM), without a hit: at the highest dose activity change, negative = inhibition, usual class: inhibitors | gsp-mutant cells, cAMP HTRF, 30 min | actives 0.4% (n = 340,000); calls by dose curve; cell line not stated here;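 also: intracellular cAMP measured with PDE inhibitor Ro 20-1724 present during compound exposure; potency is read from the fitted curve at half-maximal effect; % is scaled to controls: 0 for no effect and ±100 for the full control effect; nearly all actives have a fitted effect of over 65% in size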
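Cells in G418 medium, seeded 16-24 h, 37C; buffer exchange to DPBS + 1 mM CaCl2, 0.5 mM MgCl2, 0.05% BSA; cpds in DMSO + […] (300 uM stock), 30 min 37C; HTRF cAMP detection.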
Starred values were filed as active, the others as inactive; i = inactive; ? = inconclusive; . = not tested or not shown; [ ] = dose if it differs, or a comment. Rows were chosen to be rich in hits. Some 1.2% of all compounds tested hit in one or more screens of this group.

SMILES | RXFP1 antagonist | gsp ag | Akt phos inh | RXFP1 ag | gsp antagonist
CN(CCOc1ccc(Cl)cc1)C(=O)c1cc(-c2ccco2)nc2ccccc12 | -70* | -3% | i | 3% | ?
CC(C)Cc1cc(C(=O)Nc2sc3c(c2C#N)CCC3)no1 | -66* | ? | i | 2% | -17%
Cc1cccc(N2CCN(C(=O)c3cc4ccc5cccnc5c4[nH]3)CC2C)c1 (stereo unspecified) | -61* | . | . | -3% | .
CSc1nc(-c2cccs2)c(C#N)c(=O)[nH]1 | 23 | 112%[15.4 µM] | i | 14µM* | 18%
COC(=O)c1ccc(-n2c(CCC(=O)O)ccc2-c2ccc(C)cc2)cc1 | 0 | -23% | i | 1% | 32µM*
CC1CC(C)CN(S(=O)(=O)c2ccc(C(=O)Nc3nnc(-c4cccs4)o3)cc2)C1 (stereo unspecified) | -8 | -9% | i | -1% | ?
C=CCOC(=O)C1CC=CCC1C(=O)Oc1ccc(F)cc1F (stereo unspecified) | -1 | -62% | -80%* | 1% | -6%
CN(c1ccccc1)c1nc(N)c([N+](=O)[O-])c(Nc2ccccc2)n1 | -21 | -13% | i | 6% | 5%
CCOC(=O)C1=C(N)Oc2c(oc(CO)cc2=O)C1c1c(F)cccc1Cl (stereo unspecified) | 3 | -7% | -109%* | 0% | -4%
O=C1Cc2cc(Cl)ccc2N1 | 15 | . | . | . | .
COc1ccc2c(c1)c1c(c(=O)n(-c3cccc(C)c3)c(=O)n1CC(=O)NCc1ccc(C)cc1)n2C | . | . | . | 9% | .
C=CCOc1c(Br)cc(CNc2ccc(NC(=O)CCC)cc2)cc1OCC | -25 | -22% | -100%* | 1% | -11%
O=C(COc1ccccc1F)Nc1cc(S(=O)(=O)Nc2cccc(Cl)c2)ccc1O | 4 | 30% | i | -3% | 35µM*
CCc1c(C)c2ccc(O)c(CN3CCN(c4ccccc4)CC3)c2oc1=O | -8 | . | . | 16% | .
NC(=O)c1c(NC(=O)CS(=O)(=O)c2ccc(Cl)cc2)sc2c1CCCC2 | -18 | . | . | 1% | .
COCc1c(C(=O)OCC(=O)c2c(N)n(CC(C)C)c(=O)n(C)c2=O)oc2ccccc12 | -16 | ? | -103%* | 2% | ?
O=c1[nH]c(SCc2ccc(Cl)cc2)nc2ccsc12 | 5 | -24% | i | 0% | -2%
CCOc1ccccc1NC(=O)Cn1c(=O)n(Cc2cccs2)c(=O)c2cccnc21 | . | . | . | 11% | .
COc1ccc2cc(CCN3C(=O)c4ccccc4C3=O)c(=O)[nH]c2c1 | . | 11µM* | i | ? | 8%
CCn1c(=O)n(CC)c2cc(N3CCCC3)c(NC(=O)c3c(F)cccc3F)cc21 | 12 | 4% | . | -2% | 32µM*
Cc1cc(NC(=O)CSc2nnc(-c3cccc(Cl)c3)o2)no1 | 10 | -6% | i | 7% | -4%
O=C(N/C(=C\c1ccccc1)C(=O)N1CCOCC1)c1ccc(Br)o1 | -70* | ? | i | -1% | 0%
Cc1csc(NC(=O)Cc2ccccc2Cl)n1 | -14 | ? | i | 4% | 0%
Oc1ccccc1-c1nc(N2CCCC2)c2ccccc2n1 | -15 | ? | -145%* | -1% | -11%
Cc1cc(C)nc(NS(=O)(=O)c2ccc(NC(=O)COc3ccc(C(C)(C)C)cc3)cc2)n1 | -86* | . | . | 0% | .
SMILES | RXFP1 antagonist | gsp ag | Akt phos inh | RXFP1 ag | gsp antagonist
CCCCC(=O)Nc1nnc(C)s1 | -5 | 15% | i | 2% | -1%
Nc1c(N(Cc2ccco2)C(=O)COc2ccccc2)c(=O)[nH]c(=O)n1Cc1ccccc1 | 3 | -36% | i | 0% | 0%
FC(F)(F)c1ccc(N2CCN(c3ncnc4c3nnn4Cc3ccccc3)CC2)nc1 | -10 | 17% | -86%* | -2% | 4%
CCc1c(C(=O)Nc2cc(C)cc(C)c2)[nH]c(C)c1C(C)=O | -9 | -7% | i | -1% | 35µM*
O=C(O)CCCC(=O)Nc1nc(-c2ccccc2)cs1 | 1 | -1% | i | 3% | ?
O=C(Cc1c(F)c(F)c(F)c(F)c1F)Nc1nc(-c2ccccc2)cs1 | -65* | -6%[15.4 µM] | i | 10% | -11%
O=C(NN=C1CCCCCCC1)c1ccccn1 | 18 | -16% | i | 0% | 12%
CC(C)N(Cc1ccccc1)C(=O)c1cc2ccc3cccnc3c2[nH]1 | -101* | . | . | 0% | .
Cc1cc(C(F)(F)F)c2c(=O)[nH]c(=O)n(Cc3ccccc3)c2n1 | -5 | -7% | i | 0% | 9%
C/C(=N\NC(=O)c1nnn(-c2nonc2N)c1CN(C)c1ccccc1)c1ccc(O)cc1 | 2 | -18% | i | 0% | -30%
O=C(CCS(=O)(=O)c1ccc(Br)cc1)NC1CCCC1 | 7 | 4µM* | i | 1% | 10%
COc1ccc(NC(=O)C2CCCN(c3nnc(C)c4c(C)n(-c5ccccc5)nc34)C2)cc1Cl (stereo unspecified) | -31 | . | . | 4% | .
CC1CCN(c2nc3ccc(C(=O)NCc4ccccc4Cl)cc3s2)CC1 | . | . | . | 2% | .
CN1CCN(c2nc(Nc3ccc(F)cc3)nc(Nc3ccc(F)cc3)n2)CC1 | -3 | 7% | i | -3% | 10%
O=C(CS(=O)c1ccc(C(F)(F)F)cc1[N+](=O)[O-])Oc1ccccc1 (stereo unspecified) | 10 | -1% | i | 1% | 4%
Cc1cccc(Cc2c(C)nc3c(C(=O)N4CCN(Cc5ccc6c(c5)OCO6)CC4)cnn3c2C)c1 | -2 | 2% | -83%* | 3% | -10%
O=C(NCCN1CCOCC1)c1ccc(F)cc1 | -1 | 2% | -101%* | -2% | 8%
CCn1c(COc2cccc(C)c2)nnc1SCC(=O)Nc1cccc(C(=O)OC)c1 | -5 | -2% | i | 1% | 28µM*
CC(=O)c1cc(Cl)ccc1OCc1cccc(S(=O)(=O)N2CCOCC2)c1 | -17 | -8% | i | 3% | 35µM*
S=c1[nH]cnc2scc(-c3ccccc3)c12 | -73* | 6% | i | 2% | -4%
Cc1cccc(-c2nc(CSCC(=O)N3CCN(c4cccc(C)c4C)CC3)c(C)o2)c1 | -14 | . | . | -1% | .
Fc1ccc(CN2CCN(C(c3ccccc3)c3ccccc3)CC2)cc1 | -29 | -108% | i | 0% | -16%
Cc1ccc2[nH]c(CSc3nnc(NC(=O)COc4ccccc4Cl)s3)cc(=O)c2c1 | -5 | . | . | -4% | .
CN(Cc1ccccc1)C(=O)c1ccccc1N(C)S(=O)(=O)c1ccccc1 | -62* | 19%[15.4 µM] | i | 1% | -11%

Source: PubChem
